Several values for one entry are separate records, joined by “and”; a condition that tells them apart may be missing. Equal values may be shown once. In all, about 5,500 compounds went through this assay and about 2,000 (36%) were called active. Not shown: some 18% with an inconclusive outcome. Rule as the data show it: active = normalized growth mostly below about 0.91 (no sharp cut-off); inconclusive = no clear call, values can overlap the other calls; inactive = mostly above about 0.92. This is one part of the list.
Experiment: chemical genetic growth profiling, strain panel (AID 1159580);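 also: tested at 20 µM; growth read once vehicle control cultures reached saturation at 30 °C; 1 = growth at the plate median or of vehicle wells; lower values mean less growth of the strain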
Conditions: S. cerevisiae deletion strains, growth OD

Measured: normalized growth

NC1=NCCN1CC(=O)O
inactive: locus YAL013W, strain DEP1, hits give low values 0.99 | locus YAL021C, strain ccr4, hits give low values 1.02 | locus YAL026C, strain drs2, hits give low values 1.02 | locus YAL030W, strain snc1, hits give low values 1.03 | locus YBL061C, strain skt5, hits give low values 1.01 | locus YBR009C, strain hhf1, hits give low values 1 | locus YBR021W, strain FUR4, hits give low values 1 | locus YBR023C, strain chs3, hits give low values 1.01 | locus YBR171W, strain sec66, hits give low values 1.01 | locus YBR229C, strain ROT2, hits give low values 0.96 | locus YBR231C, strain swc5, hits give low values 1.01 | locus YBR279W, strain paf1, hits give low values 1.01 | locus YCL011C, strain gbp2, hits give low values 1.04 | locus YCL016C, strain dcc1, hits give low values 1.01 | locus YCL029C, strain bik1, hits give low values 0.997 | locus YCL069W, strain vba3, hits give low values 1.01 | locus YCR088W, strain abp1, hits give low values 1.02 | locus YDL005C, strain med2, hits give low values 1.01 | locus YDL035C, strain GPR1, hits give low values 0.989 | locus YDL040C, strain nat1, hits give low values 1.01 | locus YDL074C, strain BRE1, hits give low values 0.924 | locus YDL101C, strain DUN1, hits give low values 0.961 | locus YDL134C, strain PPH21, hits give low values 1.01 | locus YDL185W, strain tfp1, hits give low values 0.986 | locus YDL192W, strain arf1, hits give low values 0.992 | locus YDR001C, strain nth1, hits give low values 1.01 | locus YDR069C, strain doa4, hits give low values 1.02 | locus YDR101C, strain arx1, hits give low values 0.996 | locus YDR137W, strain rgp1, hits give low values 1.04 | locus YDR150W, strain NUM1, hits give low values 0.986 | locus YDR159W, strain sac3, hits give low values 0.958 | locus YDR162C, strain NBP2, hits give low values 0.99 | locus YDR195W, strain ref2 1.02 | locus YDR297W, strain sur2, hits give low values 1 | locus YDR318W, strain mcm21, hits give low values 0.995 | locus YDR334W, strain swr1, hits give low values 1.01 | locus YDR335W, strain msn5, hits give low values 1.01 | locus YDR388W, hits give low values 0.989 | locus YDR392W, strain spt3, hits give low values 0.86 | locus YDR502C, strain sam2, hits give low values 0.988 | locus YEL003W, strain gim4, hits give low values 0.996 | locus YEL037C, strain rad23, hits give low values 1.02 | locus YEL061C, strain CIN8 (second series), hits give low values 1.03 | locus YEL061C, strain CIN8, hits give low values 0.981 | locus YER015W, strain faa2, hits give low values 1.02 | locus YER016W, strain bim1, hits give low values 1.03 | locus YER110C, hits give low values 0.988 | locus YER111C, strain swi4, hits give low values 1.03 | locus YER155C, strain BEM2 (second series), hits give low values 0.911 | locus YER155C, strain BEM2, hits give low values 1 | locus YER167W, strain BCK2, hits give low values 0.984 | locus YFR010W, strain ubp6, hits give low values 1.01 | locus YGL078C, strain dbp3, hits give low values 0.997 | locus YGL086W, strain mad1, hits give low values 0.98 | locus YGL167C, strain pmr1, hits give low values 1.01 | locus YGL173C, strain kem1, hits give low values 1 | locus YGL227W, strain vid30, hits give low values 1.04 | locus YGL240W, strain doc1, hits give low values 1 | locus YGL248W, strain PDE1, hits give low values 0.971 | locus YGL253W, strain hxk2, hits give low values 1.01 | locus YGR135W, strain pre9, hits give low values 1.01 | locus YGR229C, strain SMI1, hits give low values 1.02 | locus YGR252W, strain gcn5, hits give low values 1.01 | locus YHR013C, strain ard1, hits give low values 0.996 | locus YHR027C, strain rpn1, hits give low values 1.02 | locus YHR030C, strain SLT2, hits give low values 0.998 and 0.992 | locus YHR079C, strain IRE1 (second series), hits give low values 0.997 | locus YHR079C, strain IRE1, hits give low values 0.992 | locus YHR094C, strain hxt1, hits give low values 0.995 | locus YHR129C, strain ARP1, hits give low values 0.999 | locus YHR142W, strain chs7, hits give low values 0.992 | locus YHR200W, strain rpn10, hits give low values 0.99 | locus YIL066C, strain RNR3, hits give low values 0.966 | locus YIL073C, strain SPO22, hits give low values 1.07 | locus YIL125W, strain kgd1, hits give low values 0.984 | locus YIR030C, strain dcg1, hits give low values 0.994 | locus YJL092W, strain hpr5, hits give low values 1.01 | locus YJL095W, strain BCK1 (second series), hits give low values 1.02 | locus YJL095W, strain BCK1, hits give low values 0.969 and 0.972 | locus YJL115W, strain asf1, hits give low values 1.02 | locus YJL129C, strain trk1, hits give low values 1 | locus YJL134W, strain LCB3, hits give low values 0.988 | locus YJL154C, strain vps35, hits give low values 1.02 | locus YJL164C, strain tpk1, hits give low values 0.986 | locus YJL166W, strain qcr8, hits give low values 1 | locus YJL168C, strain set2, hits give low values 0.989 | locus YJL187C, strain SWE1 (second series), hits give low values 0.964 | locus YJL187C, strain SWE1, hits give low values 1

— PubChem BioAssay AID1159580 (chemical genetic matrix, 2015)
